Measurements: PubChem BioAssay (NCI)
About 83,000 compounds went through this panel and 20% of them were active in at least one assay; those are over-represented in the sample as a whole.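 Method: cells in 96-well plates; compound added at one concentration; 48 h incubation; percent growth measured; values under 10 scored active.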 Unmarked numbers belong to inactive results. Calls of active or inactive are those of the source.

Experiments:
Test in all cases: NCI-60 one-dose screen, 48 h (100 = growth as untreated, 0 = no growth, -100 = all killed)
Details in all cases: 10 µM unless noted
HCT-15 colon = tested on: HCT-15 colon
HT29 colon = tested on: HT29 colon
SNB-75 CNS = tested on: SNB-75 CNS
SNB-19 CNS = tested on: SNB-19 CNS
U251 CNS = tested on: U251 CNS
PC-3 prostate = tested on: PC-3 prostate
SK-MEL-5 melanoma = tested on: SK-MEL-5 melanoma
UACC-62 melanoma = tested on: UACC-62 melanoma
LOX IMVI melanoma = tested on: LOX IMVI melanoma
SK-MEL-28 melanoma = tested on: SK-MEL-28 melanoma
SK-MEL-2 melanoma = tested on: SK-MEL-2 melanoma
EKVX NSCLC = tested on: EKVX NSCLC
SN12C renal = tested on: SN12C renal
UO-31 renal = tested on: UO-31 renal
TK-10 renal = tested on: TK-10 renal
ACHN renal = tested on: ACHN renal
CAKI-1 renal = tested on: CAKI-1 renal
A498 renal = tested on: A498 renal
MOLT-4 leukemia = tested on: MOLT-4 leukemia
CCRF-CEM leukemia = tested on: CCRF-CEM leukemia

SMILES	growth (HCT-15 colon)	growth (HT29 colon)	growth (SNB-75 CNS)	growth (SNB-19 CNS)	growth (U251 CNS)	growth (PC-3 prostate)	growth (SK-MEL-5 melanoma)	growth (UACC-62 melanoma)	growth (LOX IMVI melanoma)	growth (SK-MEL-28 melanoma)	growth (SK-MEL-2 melanoma)	growth (EKVX NSCLC)	growth (SN12C renal)	growth (UO-31 renal)	growth (TK-10 renal)	growth (ACHN renal)	growth (CAKI-1 renal)	growth (A498 renal)	growth (MOLT-4 leukemia)	growth (CCRF-CEM leukemia)
c1cc(OCCCCCOc2cccc(-c3nc4ccccc4[nH]3)c2)cc(-c2nc3ccccc3[nH]2)c1	12.3%	5.53% (active)	31.4%	22.3%	6.76% (active)	-13.1% (active)	-81.5% (active)	8.55% (active)	-27.8% (active)	18.7%	9.28% (active)	2.5% (active)	26.4%	3.69% (active)	25.7%	6.47% (active)	36.4%	9.68% (active)	-13.5% (active)	
COc1ccc(-c2cc(-c3cccnc3)nc3sc4c(N)c(C(C)=O)c(-c5ccccc5)nc4c23)cc1OC	73.6%	52.5%	63.5%	86%	55.6%	54.9%	39.4%	75.5%	75.5%	70%	89.1%	87.4%	80.3%	51.8%	77.6%	81.1%	61.8%	71.7%	72.5%	
CNC(=O)c1cc(Oc2ccc3c(c2)sc2nc(-c4ccc(Cl)c(C(F)(F)F)c4)cn23)ccn1	65%	56%	81.4%	77.2%	71.9%	45.3%	18.8%	60.6%	50%	80.1%	59.4%	46.7%	64.4%	58.8%	48.3%	62.9%	74.1%	50.6%	41.6%	
CCN(CC)c1ccc(-c2cc(-c3cc(OC)c(OC)c(OC)c3)nc(N3CCC(O)CC3)c2C#N)cc1	-36.7% (active)	-32.7% (active)	-41.5% (active)	15.4%	-32.5% (active)	13.1%	-99.4% (active)	-49.9% (active)	-27.8% (active)	-46.6% (active)	-66.6% (active)	18.6%	13.5%	-43.9% (active)	3.06% (active)	7.6% (active)	-31.7% (active)		2.73% (active)	16.4%
COc1ccc(Nc2ncc(C#N)c(NCCCNC(=O)C3CCC3)n2)cc1	49.7%	61.9%	58.1%	68.9%	60.1%	71.9%	92%	78.1%	32.6%	103%	80.6%	87.3%	35.3%	11.1%	41.4%	48.1%	26.3%	52.8%	34.7%	
COc1ccc(C(c2cc(OC)c(OC)c(OC)c2)N2CCCCC2)cc1 (centres undefined)	20.6%	7.93% (active)	26.6%	30.4%	26.1%	25.1%	29.5%	18.2%	36.3%	47.2%	22%	59.1%	54.3%	48.8%	57.6%	50.9%	29.2%		31.5%	29.9%
COc1ccc(-c2cn(Cc3cc4ccccc4s3)nn2)cc1OCCN1CCCCC1	59.4%	20.1%	83.8%	86.3%	74.5%	68.4%	42.8%	83.8%	48.9%	75.8%	90.8%	84.3%	81.6%	37.2%	90.1%	89.4%	78.9%	-1.93% (active)	53%	
c1cc(OCCN2CCCCCC2)ccc1CNc1ccc2nc(CCC3CCCCC3)[nH]c2c1	3.08% (active)	8.15% (active)	74.2%	79.5%	45.2%	50.5%	-86.3% (active)	83.9%	-67.4% (active)	-8.14% (active)	75%	79.8%	54.7%	10.8%	88.7%	80.6%	42.8%	62.5%	25.5%	
O=C(O)CC(C(=O)O)/C(=C\c1ccccc1)c1ccccc1 (centres undefined)	107%	114%	83.2%	109%	99.8%	96.6%	94.8%	101%	99.1%	103%	109%	110%	104%	89.1%	108%	104%	103%	93%	98.9%	
CCCCO[C@@H]1C=C2[C@H]3CC(C)(C)C(=O)C[C@]3(C(=O)O[C@@H]3O[C@H](CO[C@@H]4O[C@H](CO)[C@@H](OC5OC(C)C(O)C(O)C5O)[C@H](O)[C@H]4O)[C@@H](O)[C@H](O)[C@H]3O)CC[C@@]2(C)[C@]2(C)CC[C@H]3C(C)(C)C(=O)CC[C@]3(C)[C@@H]12 (some centres undefined)	54.5%	43.2%	31.3%	88%	56.4%	85.2%	63.9%	81.4%	76.9%	41.5%	64.3%	87.1%	81.2%	19.4%	61.6%	22.9%	50.8%	93.9%	51.5%	
CCn1cc(Cc2cc(C(=O)Nc3cc4cc(OC)c(OC)cc4c(C)n3)ccc2Cl)cn1	19.3%	2.56% (active)	36%	44.7%	48.3%	29.2%	13.3%	43.8%	5.28% (active)	35%	42%	47.2%	50.2%	35%	73.7%	15.7%	47.8%	44.4%	42.6%	
CCN(CC)CCOc1ccc(Nc2ncc3cc(-c4c(Cl)cccc4Cl)c(=O)n(CCOC)c3n2)cc1	12.9%	-22.6% (active)	-39.9% (active)	18.4%	0.141% (active)	60%	13.6%	32.1%	-77.6% (active)	36.9%	34.8%	27.3%	10.5%	-88.9% (active)	-55.5% (active)	5.69% (active)	2.96% (active)		1.6% (active)	4.55% (active)
C[C@H](c1nc2ccc(C#N)cc2[nH]1)[C@H]1CC[C@H]2[C@@H]3CCC4=CC(=O)CC[C@]4(C)[C@H]3CC[C@]12C	44.7%	32.9%	75.7%	71.6%	65.3%	28.5%	50.4%	56.6%	71.7%	89.4%	84.9%	58.4%	69.5%	51.8%	95.2%	80.4%	50.8%	14.5%	49.2%	
Cc1nc2ccccc2c(/C=C/c2ccc(F)cc2)c1C(=O)/C=C/c1ccccc1	-4.2% (active)	3.31% (active)	12.1%	38.2%	-7.24% (active)	29.8%	27.4%	26.1%	-82.5% (active)	19.4%	14.2%	38.2%	22.2%	27.4%	23.2%	11.6%	24.7%		4.66% (active)	7.91% (active)
CC(C)(C)c1ccc(S(=O)(=O)Oc2ccc(-c3sc4cc(OS(=O)(=O)c5ccc(C(C)(C)C)cc5)ccc4c3C(=O)c3ccc(OCCN4CCCCC4)cc3)cc2)cc1	97.8%	90.8%	56.6%	97.6%	103%	88.8%	99.6%	95%	99.9%	97.8%	89.9%	83.8%	98.9%	74.6%	90.4%	98.1%	95.7%	105%	95.7%	
Nc1nc2ccccc2c2c(=O)c3cc(Cl)ccc3sc12	96.8%	102%	91.2%	96.1%	98.5%	90.7%	96.5%	93.4%	103%	109%	106%	91.4%	94.9%	86.6%	109%	99.8%	87.8%	107%	105%	
